Sm TGR block = inhibitors of Schistosoma mansoni thioredoxin glutathione reductase | Q962Y6 | purified TGR, DTNB reduction, TNB absorbance 405 nm | Potency, µM (top dose mostly 114 µM), usual class: inhibitors | 3% of 360,000 active | AID 485364; note: nearly all actives have a fitted effect of over 60% in size
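Kinetic colorimetric format: TGR-catalysed, NADPH-driven DTNB reduction monitored via TNB absorbance. Enzyme dispensed at 20 nM; compound exposure 15 min at room temperature before reaction start.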
AmpC detergent = inhibitors of E. coli AmpC beta-lactamase with detergent | AmpC hydrolysis of nitrocefin, absorbance 480 nm, 0.01% Triton | Potency, µM (series often up to 114 µM), actives largely listed as inhibitors | 0.041% of 370,000 active; note: nearly all actives have a fitted effect of over 25% in size
Target sequence (P00811 whole entry, looked up): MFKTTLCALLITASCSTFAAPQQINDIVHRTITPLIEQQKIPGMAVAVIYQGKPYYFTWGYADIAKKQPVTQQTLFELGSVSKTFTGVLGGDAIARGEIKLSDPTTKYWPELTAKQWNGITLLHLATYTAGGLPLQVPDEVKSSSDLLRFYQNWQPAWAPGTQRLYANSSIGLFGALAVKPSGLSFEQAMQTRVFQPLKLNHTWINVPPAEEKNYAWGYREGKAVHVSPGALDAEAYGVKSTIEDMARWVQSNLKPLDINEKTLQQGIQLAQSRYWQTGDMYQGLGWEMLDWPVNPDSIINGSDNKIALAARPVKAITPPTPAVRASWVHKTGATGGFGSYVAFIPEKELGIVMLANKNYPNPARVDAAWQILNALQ
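20 mM phosphate pH 7.0 + 0.01% (detergent screen) or 0.0001% Triton X-100; 5.3 nM AmpC reagent; cpd preinc 15 min RT; nitrocefin (800 uM stock) to start; A480 q20 s × 4 min; Activity was normalised to no-enzyme and no-compound control wells.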
AmpC no deterg = AmpC beta-lactamase inhibition without detergent. AID 485341. P00811. AmpC nitrocefin hydrolysis, absorbance 480 nm, 0.0001% Triton. Potency, µM (highest dose often 57.1 µM), actives largely listed as inhibitors. 0.52% of 330,000 active; note: nearly all actives have a fitted effect of over 20% in size
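AmpC (5.3 nM in the dispensed reagent) in 20 mM phosphate pH 7.0 with 0.01% (detergent screen) or 0.0001% Triton X-100 was preincubated with compounds for 15 min at room temperature. Nitrocefin was then added from an 800 uM solution, and hydrolysis was followed at 480 nm.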
Hits are given with their value; – = inactive; ? = inconclusive; · = no result shown. An excerpt weighted towards active compounds, which were near 3.3% of everything screened. Calls come from the whole dose curve; as a rule, active = well fitted curve in the direction sought with a large enough effect; inconclusive = small, poorly fitted or top-dose-only effect, or another doubt; inactive = no such curve, though single readings can be large; an effect the other way counts as inactive or inconclusive.

SMILES	Sm TGR block	AmpC detergent	AmpC no deterg
COC(=O)CCCC1=CC2=C(c3ccccc3)C(=O)C(C)(OC(=O)C3CCCC3)C(=O)C2=CN1C(CO)CO (configuration not stated)	40µM	–	–
Cc1nnc(NC(=O)c2c(F)cccc2F)s1	–	–	18µM
O=[N+]([O-])c1ccc(Nc2ccccc2)nc1	–	?	–
O=S1(=O)C=C(Sc2nnc(-c3ccccc3)o2)c2ccccc21	0.5µM	?	–
Cc1ccccc1Cn1nc(C)c(NC(=O)c2cc3nc(-c4ccco4)cc(C(F)(F)F)n3n2)c1C	–	–	–
O=C(O)c1ccc(/C=N\Nc2ccc(S(=O)(=O)N3CCOCC3)cc2[N+](=O)[O-])cc1	44.7µM	–	–
CCCSc1oc(-c2cccs2)nc1S(=O)(=O)c1ccc(Cl)cc1	–	–	·
CSc1ccc(C2Nc3ccccc3-c3cc(C)nn32)cc1 (configuration not stated)	–	–	–
CCC(Oc1ccccc1)C(=O)NC1C(=O)N2C1SC(C)(C)C2C(=O)O (configuration not stated)	·	31.6µM	28.2µM
CC(C)C(=O)NC(c1cccs1)c1cc([N+](=O)[O-])c2cccnc2c1O (configuration not stated)	–	?	–
CCC(=O)N(Cc1cc2ccc(C)cc2[nH]c1=O)c1ccccc1OC	89µM	–	–
COc1cc([N+](=O)[O-])ccc1NC(=O)N1CCCCCC1	31.6µM	–	–
Oc1ccc(/C=N/Nc2cc(N3CCOCC3)nc(N3CCOCC3)n2)cc1O	50µM	–	–
COc1ccccc1CNC(=O)CCn1nc(C)c2c(C)n(-c3ccccc3)nc2c1=O	–	–	·
O=C(NNS(=O)(=O)c1ccccc1)c1ccc([N+](=O)[O-])cc1	–	–	–
O=C(CSc1nc2sc3c(c2c(=O)n1-c1ccccc1)CCCC3)NCc1ccco1	–	–	–
CCN(CC)C(=O)c1sc2c(c1C)c(=O)n(-c1ccc(Cl)c(Cl)c1)c(=O)n2Cc1cc(=O)n2ccccc2n1	–	–	·
Cc1cc(Br)ccc1NC(=O)c1sc2nc3n(c(=O)c2c1C)CCCC3	22µM	–	·
CC1=C(C(=O)Nc2ccccc2)C(c2ccccn2)n2nc(SCc3ccccc3Cl)nc2N1 (configuration not stated)	–	–	·
O=C(C1=C(O)C(=O)N(CCN2CCOCC2)C1c1cccc(O)c1)c1cc2ccccc2o1 (configuration not stated)	?	–	–
O=[N+]([O-])c1ccccc1CNCCCCCO	50µM	–	–
COc1cc(CC2COC(c3ccc(O)c(OC)c3)C2COC(C)=O)ccc1O (configuration not stated)	40µM	–	–
COc1ccccc1Cn1ccn(Cc2ccc(C)cc2)c(=O)c1=O	–	–	·
O=C(NNC(=O)C1CCC1)c1ccc(Br)cc1	–	?	–
NNC(=O)c1ccc(Cn2cc(Br)cn2)o1	–	?	–
SMILES	Sm TGR block	AmpC detergent	AmpC no deterg
COc1ccc(C2=NO[C@@H]3C(=O)N(c4cccc(C)c4C)C(=O)[C@H]23)cc1OC	–	?	–
COc1ccc(CCNC(=O)c2noc(C)c2[N+](=O)[O-])cc1OC	35µM	–	–
COCCCN=C(c1ccco1)n1c(=S)nc(-c2ccco2)n(CCCOC)c1=S	20µM	–	–
CCC(C)(C#CCN1CCCCC1)OCCC#N (configuration not stated)	40µM	–	–
Cc1nc2ccccc2c2oc(C(=O)NC3CC3)cc12	–	–	–
CCCCOc1ccc(C(=O)NCCc2csc(-c3cccc(F)c3)n2)cc1	–	–	·
O=C(CCCSc1nc(-c2ccco2)cc(C(F)(F)F)n1)NCC1CCCO1 (configuration not stated)	50.1µM	–	–
Oc1ccccc1OCc1nc2ccccc2s1	–	–	–
CC(=O)Nc1nonc1NC(C)=O	–	?	–
Cc1ccc(CN2C(=O)c3ccccc3Sc3ccc(C(=O)NCc4ccco4)cc32)cc1	–	–	·
O=C(CCCCn1c(=O)c2ccccc2n(Cc2ccccc2Cl)c1=O)NCc1ccc2c(c1)OCO2	–	–	·
Cc1ccc(NC(=O)Cn2c(C)cc(C)c(C#N)c2=O)cc1	–	–	·
Cc1cccc(OCC(=O)NCc2ccc3c(c2)CCN3C(=O)c2ccccc2)c1	–	–	·
CCCNC(=O)Cn1nc(-c2ccc(C)c(C)c2)c2cnc3ccc(F)cc3c21	–	–	·
CCc1ccc(S(=O)(=O)NCc2ccc3c(c2)CCN3C(=O)c2ccc(C)cc2)cc1	–	–	·
COc1ccc(/C(N)=N/OC(=O)C2CCCCC2)cc1OC	–	–	–
Cc1ccc(-c2nc3c(c(=O)c4ccccc4n3C)c(=O)n2-c2ccccc2)cc1	–	–	–
CCOc1ccccc1C(=O)Nc1ccc(S(=O)(=O)Nc2onc(C)c2C)cc1	–	–	·
COc1ccc(-c2cc(=O)[nH][nH]2)cc1OC	–	–	–
CCCCN(c1ccccc1)S(=O)(=O)c1cc2c3c(c1)C(C)C(=O)N3CCC2 (configuration not stated)	–	–	·
Cc1cccn2c(=O)c(C=O)c(N3CCN(c4ccc(F)cc4)CC3)nc12	–	–	–
COc1ccc(C2=CSC3=C(C(=O)c4cccc(S(=O)(=O)N(C)C)c4)CCN23)cc1	1µM	–	–
CCN=c1sc(C(=O)NCCc2ccccc2)cc(=O)n1CC	20µM	?	–
COc1ccc(NC(=O)COC(=O)CNS(=O)(=O)c2ccccc2)cc1OC	–	–	–
O=C(Cn1c(=O)n(-c2ccccc2)c(=O)c2c3c(sc21)CCCC3)Nc1ccc(F)cc1F	–	–	·
SMILES	Sm TGR block	AmpC detergent	AmpC no deterg
COc1cccc(C(=O)N2CCc3cc(OC)c(OC)cc3C2COc2ccc3c(C)cc(=O)oc3c2)c1 (configuration not stated)	–	–	·
Cc1ccnc(SC2CC(=O)N(c3ccc([N+](=O)[O-])cc3)C2=O)n1 (configuration not stated)	22µM	–	–
CC(C)c1cnc2c(c1SCc1cccc(F)c1)c(=O)n(C)c(=O)n2C	–	–	·
CCn1c(=O)c2cc(C(=O)NCCc3cccc(C)c3)sc2c2ccccc21	–	–	·
CCC1S/C(=N/N=C/c2ccco2)N(Cc2ccccc2C)C1=O (configuration not stated)	40µM	–	–
Cc1ccc(-c2onc(C)c2C)cc1S(=O)(=O)NCc1ccco1	–	–	·
CCOC(=O)N1CCN(c2ncc3c(n2)CC(c2ccc(OC)c(OC)c2)CC3=O)CC1 (configuration not stated)	4.5µM	–	·
Cc1c(NS(=O)(=O)c2cccc([N+](=O)[O-])c2)c(=O)n(-c2ccccc2)n1C	28µM	–	–
O=C(Cc1csc2ccccc12)NCc1cccc(Br)c1	–	–	·
O=C(NNC(=S)NC(=O)c1ccccc1[N+](=O)[O-])c1ccccc1Cl	–	?	–
COc1ccc(C(=O)CSc2nnc(-c3ccccc3)o2)cc1	–	–	–
COc1ccc(S(=O)(=O)N2CCC(N3CCN(Cc4ccccc4)C(=O)C3=O)CC2)cc1	–	–	·
Cc1sc2ncnc(SCC(=O)N3c4ccccc4Sc4ccc(Cl)cc43)c2c1C	–	–	–
CCCN(CCC)CCCNC(=O)C1CCN(c2nc3ccc(CC)cc3s2)CC1	–	–	·

Source: PubChem BioAssay (National Center for Advancing Translational Sciences (NCATS))
